Data: PubChem BioAssay (NCATS)
Values joined by “and” are separate entries in the source; they are usually repeats but may differ in a detail not shown here. Identical values can stand only once. Values without a mark were called inactive. Results filed as inconclusive are left out. Active and inactive are the calls of the source. Unless noted, calls come from the whole dose curve; as a rule, active = well fitted curve in either direction with a large enough effect (not every such curve was filed as active); inconclusive = small, poorly fitted or top-dose-only effect, or another doubt; inactive = flat fitted curve, though single readings scatter.

Legend:
[1] = target: Lysosomal acid glucosylceramidase (Homo sapiens) (UniProt P04062); assay: Glucocerebrosidase-p2 (AID 348; in the data active = potency below about 10 µM; note: potency is the fitted concentration of half-maximal effect); conditions: purified GBA, blue fluorogenic substrate, 40 min
In short: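 Normal human glucocerebrosidase (0.2 nM) with blue fluorogenic substrate (80 uM final) in citrate/phosphate pH 5.9 with 10mM sodium taurocholate, 0.01% tween-20; 40 min RT, NaOH/glycine stop; fluorescence Ex 365/Em 440; AC50 from a titration from 0.6 nM upwards.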

[2] = AP1 Signaling Pathway (AID 357); conditions: ME-180 AP-1-bla reporter, EGF-induced, beta-lactamase ratio, 5 h; at 7.69 µM (top of the series) unless noted;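 note: ME-180 reporter cells stimulated with EGF at its EC50 level; % is set by controls: 0 for no effect and ±100 for the full control effect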
In short: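 Beta-lactamase reporter under AP-1 response element, ME-180 background. Stimulus: EC50 EGF. Compound exposure 5 h, 37 °C. Detection: CCF4, 2.5 h RT, 460/530 nm. Values: AC50 from titration.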

[3] = target: Cytochrome P450 1A2 (Homo sapiens) (UniProt P05177); assay: p450-cyp1a2 (AID 410; calls by dose curve; note: potency is the fitted concentration of half-maximal effect;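 for activity change, negative = inhibition: -100% = full effect of reference inhibitor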); conditions: recombinant CYP1A2, luciferin-ME demethylation, luminescence; series mostly up to 11.4 µM
In short: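 20nM CYP1A2, 100uM Luciferin-ME (=Km), 100mM KPO4; cpd 10 min RT; +NADPH regen, 60 min RT; stop/detect 20 min; luminescence. Normalized to furafylline 57 uM = full inhibition.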

[4] = NFAT Signaling Pathway (AID 444); conditions: Jurkat NFAT-bla M1, carbachol, beta-lactamase ratio, 5 h; at 7.69 µM (top of the series) unless noted;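 note: carbachol stimulus at about its EC50 of 1 µM final; % is set by controls: 0 for no effect and ±100 for the full control effect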
In short: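 Jurkat cells with NFAT-driven β-lactamase reporter and co-expressed M1 receptor, stimulated with carbachol (final 1 uM, ~EC50), compound titration, 5 h at 37 °C. CCF4 loaded 1 h at RT; 460/530 nm ratio gave %activity and AC50.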

[5] = Stat Signaling Pathway (AID 446); conditions: ME-180 (cervical carcinoma) SIE beta-lactamase reporter, IL-6 stimulated, 5 h; at 7.69 µM (top of the series) unless noted;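 note: ME-180 cervical cancer cells given 40 pM IL-6 alongside compound; SIE-controlled beta-lactamase reporter measured as 460/530 nm FRET emission ratio; % is set by controls: 0 for no effect and ±100 for the full control effect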
In short: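 Normalization used AC90 stimulation (300 pM IL-6) and AC90 inhibition (125 nM pan-JAK inhibitor at 40 pM IL-6). The underlying signal is SIE-driven beta-lactamase in ME-180 cells after 5 h IL-6 exposure with compound.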

[6] = target: Glucocorticoid receptor (Homo sapiens) (UniProt P04150); assay: GR-GFP Redistribution (AID 450;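 active = compounds whose dose series gives a full or clear partial fitted curve of increased nuclear translocation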; note: potency is the fitted concentration of half-maximal effect); conditions: U2OS GR-GFP nuclear translocation, laser cytometry, 2 h
[7] = target: Glucocorticoid receptor (Homo sapiens) (UniProt P04150); assay: GR-EFC Redistribution (AID 451; calls by dose curve; note: potency is the fitted concentration of half-maximal effect); conditions: CHO-K1 GR-EFC translocation, beta-gal luminescence, 2 h
In short: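 CHO-K1 cells expressing nuclear EA and GR-ED fragments of b-gal; compounds titrated up to 46 uM final, 2 h at 37 C. GR nuclear translocation read as complemented b-gal luminescence after 1 h RT detection.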

[8] = target: Mitogen-activated protein kinase 10 (Mus musculus) (UniProt Q61831); assay: JNK3 AlphaScreen Assay (AID 530); conditions: JNK3 lysate, c-Jun phosphorylation; series mostly up to 11.4 µM;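 note: kinase came from lysate of stimulated human HepG2 cells; signal reports phosphorylation of biotinylated GST-cJun 1-79 at Ser73 with 10 µM ATP; % is set by controls: 0 for no effect and ±100 for the full control effect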
In short: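 HepG2 lysate (IL-1b/TNFa pre-activated) + biotin-GST-cJun 1-79 + anti-pSer73 cJun; cpd titration, 15 min RT; ATP 10 uM start; Tris pH 7.6, MgCl2, DTT, vanadate; beads in EDTA buffer; AlphaScreen.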

[9] = target: 3',5'-cyclic-AMP phosphodiesterase 4B (Homo sapiens) (UniProt Q07343); assay: qHTS Assay for Inhibitors of PDE-IV (AID 607; active = well fitted activation curve with a large enough effect in the main read-out, with a control signal flat, not every such curve was filed as active; note: % of control where 0% means no effect); conditions: HEK293 ACTOne CNG channel cells, membrane potential fluorescence; series mostly up to 22.9 µM
In short: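 HEK293 ACTOne cells with CNG channel (1000/well), endogenous PDE4; membrane potential dye, compounds up to 22.9 uM final. Fluorescence Ex 535/Em 590; RO 20-1724 (100 uM final) as reference.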

Sequence of Lysosomal acid glucosylceramidase (Homo sapiens) (P04062 whole entry, looked up): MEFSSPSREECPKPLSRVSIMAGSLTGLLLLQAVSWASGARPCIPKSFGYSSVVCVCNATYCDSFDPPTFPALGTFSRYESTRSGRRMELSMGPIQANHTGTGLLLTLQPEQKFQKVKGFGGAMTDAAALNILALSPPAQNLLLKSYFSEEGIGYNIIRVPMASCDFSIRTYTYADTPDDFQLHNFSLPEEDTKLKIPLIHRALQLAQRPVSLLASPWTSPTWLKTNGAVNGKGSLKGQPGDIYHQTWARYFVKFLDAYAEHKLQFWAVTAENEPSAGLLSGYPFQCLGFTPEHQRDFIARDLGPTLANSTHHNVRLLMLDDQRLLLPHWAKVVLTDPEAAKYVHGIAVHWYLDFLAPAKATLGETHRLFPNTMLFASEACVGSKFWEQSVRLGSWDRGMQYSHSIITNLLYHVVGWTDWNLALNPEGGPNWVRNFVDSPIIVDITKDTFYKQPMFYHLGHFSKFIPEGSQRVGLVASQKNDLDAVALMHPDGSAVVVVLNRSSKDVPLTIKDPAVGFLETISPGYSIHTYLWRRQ
Sequence of Cytochrome P450 1A2 (Homo sapiens) (P05177 whole entry, looked up): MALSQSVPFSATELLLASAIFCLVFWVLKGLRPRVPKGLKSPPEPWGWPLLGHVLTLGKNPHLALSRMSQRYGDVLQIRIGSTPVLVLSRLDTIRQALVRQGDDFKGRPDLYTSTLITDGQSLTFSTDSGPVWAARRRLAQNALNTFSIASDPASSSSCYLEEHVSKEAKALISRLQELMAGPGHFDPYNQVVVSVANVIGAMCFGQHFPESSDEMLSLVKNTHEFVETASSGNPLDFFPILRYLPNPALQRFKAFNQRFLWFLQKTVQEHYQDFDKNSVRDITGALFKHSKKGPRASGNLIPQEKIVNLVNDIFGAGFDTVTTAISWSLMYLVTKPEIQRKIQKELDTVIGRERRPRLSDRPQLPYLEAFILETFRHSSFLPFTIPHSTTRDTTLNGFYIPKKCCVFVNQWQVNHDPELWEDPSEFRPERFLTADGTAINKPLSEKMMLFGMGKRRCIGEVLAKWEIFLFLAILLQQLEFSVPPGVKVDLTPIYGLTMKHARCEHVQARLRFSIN
Sequence of Glucocorticoid receptor (Homo sapiens) (P04150 whole entry, looked up, the tested form may be a part): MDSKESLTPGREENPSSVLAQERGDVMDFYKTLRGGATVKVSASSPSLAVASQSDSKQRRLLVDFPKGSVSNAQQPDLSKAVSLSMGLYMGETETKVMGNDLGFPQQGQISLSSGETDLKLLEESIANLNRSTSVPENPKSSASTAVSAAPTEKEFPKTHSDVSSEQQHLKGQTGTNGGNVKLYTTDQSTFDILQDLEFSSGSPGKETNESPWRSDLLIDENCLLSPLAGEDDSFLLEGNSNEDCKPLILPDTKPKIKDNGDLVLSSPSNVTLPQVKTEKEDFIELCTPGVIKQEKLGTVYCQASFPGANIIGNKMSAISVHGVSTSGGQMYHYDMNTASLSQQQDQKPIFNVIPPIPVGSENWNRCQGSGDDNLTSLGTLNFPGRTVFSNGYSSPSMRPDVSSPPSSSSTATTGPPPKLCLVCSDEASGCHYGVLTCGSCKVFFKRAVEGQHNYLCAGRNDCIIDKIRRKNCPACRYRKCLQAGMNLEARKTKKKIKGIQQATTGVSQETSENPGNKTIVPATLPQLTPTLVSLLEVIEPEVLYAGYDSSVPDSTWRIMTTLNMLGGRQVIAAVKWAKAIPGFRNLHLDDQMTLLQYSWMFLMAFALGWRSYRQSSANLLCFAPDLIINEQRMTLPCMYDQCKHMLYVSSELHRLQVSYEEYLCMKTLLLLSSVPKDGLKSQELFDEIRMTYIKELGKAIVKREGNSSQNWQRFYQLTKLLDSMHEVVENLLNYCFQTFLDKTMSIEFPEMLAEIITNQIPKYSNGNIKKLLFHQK
Sequence of 3',5'-cyclic-AMP phosphodiesterase 4B (Homo sapiens) (Q07343 whole entry, looked up): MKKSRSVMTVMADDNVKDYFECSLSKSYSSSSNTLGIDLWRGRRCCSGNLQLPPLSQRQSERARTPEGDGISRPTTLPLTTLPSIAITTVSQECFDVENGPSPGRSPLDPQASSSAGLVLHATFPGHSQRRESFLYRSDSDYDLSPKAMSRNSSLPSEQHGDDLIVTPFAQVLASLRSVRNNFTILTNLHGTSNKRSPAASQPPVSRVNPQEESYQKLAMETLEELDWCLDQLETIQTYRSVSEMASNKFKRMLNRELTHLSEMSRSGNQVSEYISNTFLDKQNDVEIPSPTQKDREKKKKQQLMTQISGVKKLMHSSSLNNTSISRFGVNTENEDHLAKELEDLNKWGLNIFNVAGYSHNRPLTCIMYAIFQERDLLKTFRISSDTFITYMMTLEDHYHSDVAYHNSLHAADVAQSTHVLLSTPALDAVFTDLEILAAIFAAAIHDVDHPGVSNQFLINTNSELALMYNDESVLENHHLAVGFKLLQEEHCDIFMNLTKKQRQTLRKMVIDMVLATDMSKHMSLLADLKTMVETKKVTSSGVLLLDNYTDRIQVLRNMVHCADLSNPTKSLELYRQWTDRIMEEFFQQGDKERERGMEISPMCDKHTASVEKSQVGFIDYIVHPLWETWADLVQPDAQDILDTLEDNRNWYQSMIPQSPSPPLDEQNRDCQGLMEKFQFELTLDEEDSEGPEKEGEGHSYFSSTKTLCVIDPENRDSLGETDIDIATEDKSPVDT

Row | Compound | Potency [1] [µM] | activity change, negative = inhibition [2] | Potency [3] | activity change, negative = inhibition [4] | activity, negative = inhibition [5] | Potency [6] [µM] | Potency [7] [µM] | Potency [8] | Potency [9]
1 | O=C(O)CCSC1=NCCN1 | > 11.4 | 1.39% | inactive | 4.68% | 6.09% | > 46 | > 9.22 | inactive | inactive
2 | CC(C)(CO[C@H]1C[C@H]2CC[C@@]1(C)C2(C)C)[N+](=O)[O-] | > 11.4 | -1.64% | inactive | 7.34% | -3.85% | > 46 | > 9.22 | inactive | inactive
3 | Cc1[nH]c(N)nc(=S)c1CCC(=O)O | > 11.4 | -7.6% | inactive | 1.85% | -3.94% | > 46 | > 9.22 | inactive | inactive
4 | NCCSCCc1ccccc1 | > 11.4 | -3.04% | 5.01 µM (active) | 3.22% | 4.42% | > 46 | > 9.22 | inactive | inactive
5 | NCCSC[C@H](N)C(=O)O | > 11.4 | -5.07% | inactive | 6.39% | 6.75% | > 46 | > 9.22 | inactive | inactive
6 | O=C(C[N+]1(c2ccccc2)CCOCC1)c1ccccc1 | > 11.4 | -5.21% | 3.98 µM (active) | 11.5% | -5.59% | > 46 | > 9.22 | inactive | inactive
7 | CCOC(=O)c1c(C)c(C)n2c1NC(=O)C2 | > 11.4 | 3.42% | 2 µM (active) | -19.4% | -3.92% | > 46 | > 9.22 | inactive | inactive
8 | NC(Cc1ccccc1)=NCC(=O)O | > 11.4 | 2% | inactive | -0.213% | -4.46% | > 46 | > 9.22 | inactive | inactive
9 | Cc1ccc(S(=O)(=O)NCc2cccc([N+](=O)[O-])c2)cc1 | > 11.4 | -2.52% | 3.98 µM (active) | 6.53% | 2.25% | > 46 | > 9.22 | inactive | inactive
10 | c1ccc(CCNc2ccccn2)nc1 | > 11.4 | -8.73% | 5.01 µM (active) | 2.35% | -1.9% | > 46 | > 9.22 | inactive | inactive
11 | O=C(O)C1=C/C(=C(/c2ccccc2)c2cc(C(=O)O)c(O)c3ccccc23)c2ccccc2C1=O | > 11.4 | 1.91% and 8.74% | inactive | 12% and -21.2% | 2.38% and 8.71% | > 46 | > 9.22 | inactive | inactive
12 | O=C(O)[C@@H]1CCN(Cc2oc(CO)cc(=O)c2O)C1 | > 11.4 | 6.76% | 10 µM (active) | -8.96% | 16.1% | > 46 | > 9.22 | inactive | inactive
13 | CC(=NC1CCCCC1)c1ccccc1O | > 11.4 | 6.06% | inactive | 16.7% | 11% | > 46 | > 9.22 | inactive | inactive
14 | O[C@@H]1[C@@H](OCc2ccccc2)OC[C@H](O)[C@@H]1O | > 11.4 | 17.3% | inactive | -8.65% | 4.2% | > 46 | > 9.22 | inactive | inactive
15 | CCCCN(c1ccccc1)c1ncnc2c1cnn2C | > 11.4 | -1.19% | 0.631 µM (active) | 12.1% | 5.06% | > 46 | > 9.22 | inactive | inactive
